The source of these data is the antibiotic and cytotoxicity screens of Wong et al. (2023).

Hit rate of the full screen: of about 39,000 compounds, about 1,500 (3.8%) were called active. For the sample, actives were picked, then their nearest neighbours and some compounds at random.

The test system of this assay is HSkMC (human skeletal muscle cells). In words: cytotoxicity call (relative viability < 0.9). Particulars: 10 µM.
On to `CC(=O)N(C)C[C@@H]1Oc2ncc(C#C[C@@H](C)O)cc2C(=O)N([C@@H](C)CO)C[C@@H]1C`, for which the cytotoxicity call is “inactive”.
The same measure for `COc1ccc(C#Cc2cccc(-c3nc(C(=O)N4CCN(Cc5ccccc5)CC4)cc4c3[C@@H](CCO)N(S(=O)C(C)(C)C)C4)c2)cc1OC` (stereo partly specified): “inactive”.
Regarding `CC(=O)O[C@H]1CC(C)(C)C[C@H]2[C@]13CO[C@@]21CC[C@@H]2[C@@]4(C)CC[C@H](O[C@@H]5O[C@H](C(=O)O)[C@@H](O)[C@H](O[C@@H]6O[C@H](CO)[C@H](O)[C@H](O)[C@H]6O[C@@H]6O[C@@H](C)[C@H](O)[C@@H](O)[C@H]6O)[C@H]5O[C@@H]5O[C@H](CO)[C@@H](O)[C@H](O)[C@H]5O)C(C)(C)[C@@H]4CC[C@@]2(C)[C@]1(C)C[C@H]3O`, the cytotoxicity call was “inactive”.
For the molecule `Cc1ccc(CSc2nnc(CCN)o2)cc1`, the cytotoxicity call is “inactive”.
The same measure for `C[C@@H]1CN([C@H](C)CO)C(=O)c2cccc(NC(=O)Nc3ccccc3)c2O[C@H]1CN(C)Cc1ccc(Oc2ccccc2)cc1`: “inactive”; for `C[C@H]1CCCCO[C@H](CN(C)C(=O)c2ccccc2)[C@@H](C)CN([C@@H](C)CO)C(=O)c2cc(NC(=O)Nc3ccc4c(c3)OCO4)ccc2O1`: “inactive”.
The same measure for `C[C@H]1CCCCO[C@H](CN(C)C(=O)Nc2ccc(F)cc2)[C@@H](C)CN([C@@H](C)CO)C(=O)c2cc(NS(=O)(=O)c3ccc(F)cc3)ccc2O1`: “inactive”; for `C[C@@H]1CN([C@H](C)CO)S(=O)(=O)c2ccc(-c3cncnc3)cc2O[C@H]1CN(C)C(=O)Cc1ccncc1`: “inactive”; for `Cc1ccc(-c2ccc3c(c2)O[C@@H](CN(C)C(=O)NC(C)C)[C@@H](C)CN([C@H](C)CO)S3(=O)=O)cc1`: “inactive”.
In the case of `C[C@H](CO)N1C[C@H](C)[C@@H](CN(C)Cc2ccc(-c3ccccc3)cc2)OCc2ccccc2-c2c(n(C)c3ccccc23)C1=O`, the cytotoxicity call was “inactive”.
The same measure for `C[C@H](CO)N1C[C@H](C)[C@@H](CN(C)C(=O)Nc2ccc(F)cc2)Oc2ccc(NC(=O)Nc3ccc(C(F)(F)F)cc3)cc2C1=O`: “inactive”; for `C/C=C1\NC(=O)[C@H]2CSSCC/C=C/[C@H](CC(=O)N[C@H](C(C)C)C(=O)N2)OC(=O)[C@H](C(C)C)NC1=O`: “active”.
The same measure for `CN(C)CC(=O)N[C@H]1CC[C@H](CCNC(=O)C2CC2)O[C@H]1CO`: “inactive”; for `CC1OC(OC2C(O)CC(OC3C(O)CC(OC4CCC5(C)C(CCC6C5CC(O)C5(C)C(C7=CC(=O)OC7)CCC65O)C4)OC3C)OC2C)CC(O)C1O` (stereo unspecified): “active”.
The same measure for `C[C@@H]1CC[C@@]2(OC1)O[C@H]1C[C@H]3[C@H]4C[C@@H](O)[C@H]5C[C@@H](O[C@@H]6O[C@H](CO)[C@H](O[C@@H]7O[C@H](CO)[C@@H](O)[C@H](O[C@@H]8OC[C@@H](O)[C@H](O)[C@H]8O)[C@H]7O[C@@H]7O[C@H](CO)[C@@H](O)[C@H](O)[C@H]7O)[C@H](O)[C@H]6O)[C@H](O)C[C@]5(C)[C@@H]4CC[C@]3(C)[C@H]1[C@@H]2C`: “inactive”.
As to `CCOC(=O)[C@H]1C/C=C/C[C@H](C(=O)OCC)C(=O)O[C@H]2[C@@H](OC)O[C@H](CO)[C@@H](OC(=O)Nc3ccccc3)[C@@H]2OC1=O`, the cytotoxicity call was “inactive”.
With `COc1ccc(S(=O)(=O)N(C)C[C@H]2Oc3ncc(C#CC4(O)CCCC4)cc3C(=O)N([C@H](C)CO)C[C@H]2C)cc1`, the cytotoxicity call was “inactive”.
The same measure for `CCOC(=O)c1ccc(NC(=S)N[C@@H](NC(=O)c2ccc(Br)cc2)C(Cl)(Cl)Cl)cc1`: “active”; for `C[C@@H]1CN([C@H](C)CO)C(=O)c2cccc(NC(=O)Nc3ccc(C(F)(F)F)cc3)c2O[C@@H]1CN(C)Cc1ccc(Oc2ccccc2)cc1`: “active”.
The same measure for `CCOC(=O)CCCCCCCCCCCC[C@@H]1C=CCC1`: “inactive”.
The same measure for `CC(C)NC(=O)Nc1ccc2c(c1)CC(=O)N([C@@H](C)CO)C[C@@H](C)[C@@H](CN(C)S(=O)(=O)c1ccc(Cl)cc1)O2`: “inactive”; for `CC1(C)CC[C@]2(C(=O)O[C@H]3O[C@@H](CO)[C@@H](O)[C@@H](O)[C@@H]3O)CC[C@]3(C)C(=CC[C@H]4[C@@]5(C)C[C@@H](O)[C@H](O[C@H]6O[C@H](C(=O)O)[C@@H](O)[C@@H](O)[C@@H]6O)C(C)(C)[C@@H]5CC[C@]43C)[C@@H]2C1`: “inactive”.
For the molecule `C[C@@H]1O[C@@H](O[C@H]2[C@H](O[C@H]3[C@H](O)[C@@H](C(=O)O)O[C@@H](O[C@H]4CC[C@]5(C)[C@H]6CC[C@]78OC[C@@]9(CCC(C)(C)C[C@@H]97)[C@H](O)C[C@@]8(C)[C@]6(C)CC[C@H]5C4(C)C)[C@@H]3OC3O[C@H](CO)[C@@H](O)[C@H](O)[C@H]3O)O[C@H](CO)[C@H](O)[C@@H]2O)[C@H](O)[C@H](O)[C@H]1O` (stereo partly specified), the cytotoxicity call was “active”.
For `C[C@@H]1CCCCO[C@H](CN(C)S(=O)(=O)c2ccc(Cl)cc2)[C@H](C)CN([C@H](C)CO)C(=O)c2cc(NS(=O)(=O)c3ccccc3)ccc2O1`, the cytotoxicity call is “inactive”.
With `C[C@@H]1CCCCO[C@H](CN(C)C(=O)Nc2ccc3c(c2)OCO3)[C@@H](C)CN([C@@H](C)CO)C(=O)c2cc(NS(=O)(=O)c3cccs3)ccc2O1`, the cytotoxicity call was “inactive”.
Regarding `COc1ccc2[nH]c3c(-c4cccc5ccccc45)nccc3c2c1`, the cytotoxicity call is “active”.
In the case of `COc1ccc(S(=O)(=O)N(C)C[C@H]2Oc3c(NC(=O)Nc4c(C)noc4C)cccc3C(=O)N([C@@H](C)CO)C[C@@H]2C)cc1`, the cytotoxicity call was “inactive”.
`CCC(C)C1OC2(C=CC1C)CC1CC(CC=C(C)C(OC3CC(OC)C(OC4CC(OC)C(NC(C)=O)C(C)O4)C(C)O3)C(C)C=CC=C3COC4C(O)C(C)=CC(C(=O)O1)C34O)O2` (stereo unspecified): the cytotoxicity call is “inactive”.
The same measure for `C[C@H]1O[C@@H](O[C@H]2[C@@H](O)[C@@H](O)[C@@H](O[C@H]3CC[C@]4(C)[C@H]5CC=C6[C@H]7CC(C)(C)[C@H]8C[C@]7(C(=O)O8)[C@@H](O)C[C@]6(C)[C@@]5(C)CC[C@H]4C3(C)C)O[C@@H]2CO)[C@@H](O)[C@@H](O[C@H]2OC[C@@H](O)[C@@H](O)[C@@H]2O)[C@@H]1O`: “inactive”; for `CC1C=CC=CC=CC=CC=CC=CC=CC(OC2OC(C)C(O)C(N)C2O)CC2OC(O)(CC(O)CC(O)C(O)CCC(O)CC(O)CC(=O)OC(C)C(C)C1O)CC(O)C2C(=O)O` (stereo unspecified): “inactive”; for `CC=C(C)C(=O)O[C@H]1[C@H](OC(C)=O)[C@]2(CO)[C@H](O)C[C@]3(C)C(=CC[C@@H]4[C@@]5(C)CC[C@H](O[C@@H]6O[C@H](C(=O)O)[C@@H](O[C@@H]7O[C@H](CO)[C@@H](O)[C@H](O)[C@H]7O)[C@H](O)[C@H]6O[C@@H]6O[C@H](CO)[C@@H](O)[C@H](O)[C@H]6O)[C@](C)(CO)[C@@H]5CC[C@]43C)[C@@H]2CC1(C)C`: “active”.
With `COc1ccc(C#Cc2ccc3c(c2)O[C@@H](CN(C)C(C)=O)[C@@H](C)CN([C@H](C)CO)S3(=O)=O)cc1`, the cytotoxicity call is “inactive”.
In the case of `C[C@H](CO)N1C[C@H](C)[C@H](CN(C)S(=O)(=O)c2ccccc2)Oc2ccc(NC(=O)CCN3CCOCC3)cc2CC1=O`, the cytotoxicity call was “inactive”.
Take `C[C@@H]1CN([C@H](C)CO)C(=O)c2c(c3ccccc3n2C)-c2ccccc2CO[C@H]1CN(C)Cc1ccccc1`: the cytotoxicity call was “active”.
As for `CC1=C(/C=C/C(C)=C/C=C/C(C)=C\C(=O)O)C(C)(C)CCC1`, the cytotoxicity call was “inactive”.
The same measure for `C[C@H]1O[C@@H]2[C@H](O[C@@H]1C)N(S(C)(=O)=O)CCN2S(C)(=O)=O`: “inactive”.
